Details in all cases: mRNA level, 48 h; actives raise or lower the signal
Read-out in test [1]: Hypoxia-inducible factor 1-alpha (Homo sapiens) (UniProt Q16665)
The test is described as follows: LTEA_HepaRG_HIF1A: Life Technologies and Expression Analysis (LTEA) Assay for Hypoxia-inducible factor 1 (HIF1A) Trancription factor using HepaRG (AID 2283503). Summed up: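 HIF1A transcript level read by qRT-PCR (ACTB, GAPDH, POLR2A normalization) after 48 h chemical exposure of HepaRG cultures. Eight half-log concentrations, top 100 uM, 0.5% DMSO vehicle, duplicates; bidirectional curve fit against DMSO baseline.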

Read-out in test [2]: 3-Hydroxy-3-Methylglutaryl-CoA Synthase 2 (HMGCS2), HMGCS2 (gene 3158)
The test is described as follows: LTEA_HepaRG_HMGCS2: Life Technologies and Expression Analysis (LTEA) Assay for 3-Hydroxy-3-Methylglutaryl-CoA Synthase 2 (HMGCS2) using HepaRG (AID 2283504). The method, boiled down: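 Expression of HMGCS2 in human HepaRG liver cells is measured by qRT-PCR 48 h after dosing (highest 100 uM, half-log series, 0.5% DMSO). Values come from bidirectional concentration-response fitting with DMSO as baseline.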

Read-out in test [3]: HGF (gene 3082)
The test is described as follows: LTEA_HepaRG_HGF: Life Technologies and Expression Analysis (LTEA) Assay for Hepatocyte Growth Facto (HGF) using HepaRG (AID 2283505). The method, boiled down: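 Gain or loss of HGF mRNA in human HepaRG liver cells after 48 h chemical exposure; eight concentrations up to 100 uM with 0.5% DMSO vehicle, quantified by TaqMan qRT-PCR.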

Read-out in test [4]: Insulin Like Growth Factor 1 (IGF1), IGF1 (gene 3479)
The test is described as follows: LTEA_HepaRG_IGF1: Life Technologies and Expression Analysis (LTEA) Assay for Insulin Like Growth Factor 1 (IGF1) using HepaRG (AID 2283506). Summed up: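 Expression measured by TaqMan qRT-PCR on a Fluidigm array, with three housekeeping genes for normalisation, after 48 h treatment of HepaRG cells. Top concentration 100 uM with half-log steps, 0.5% DMSO vehicle, bidirectional fit.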

Read-out in test [5]: Intercellular Adhesion Molecule 1 (ICAM1), ICAM1 (gene 3383)
The test is described as follows: LTEA_HepaRG_ICAM1: Life Technologies and Expression Analysis (LTEA) Assay for Intercellular Adhesion Molecule 1 (ICAM1) using HepaRG (AID 2283507). The method, boiled down:
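Gain or loss of transcript in HepaRG hepatic cells is quantified by qRT-PCR after 48 h chemical exposure (up to 100 uM, half-log steps), with DMSO as baseline.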

Read-out in test [6]: Insulin-like growth factor-binding protein 1 (IGFBP1), IGFBP1 (gene 3484)
The test is described as follows: LTEA_HepaRG_IGFBP1: Life Technologies and Expression Analysis (LTEA) Assay for Insulin-like growth factor-binding protein 1 (IGFBP1) using HepaRG (AID 2283508). Summed up:
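mRNA induction or loss was quantified by qRT-PCR after 48 h chemical exposure of human HepaRG cells, with 0.5% DMSO as vehicle and baseline. Concentration-response over eight points up to 100 uM.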

Read-out in test [7]: Interleukin 6 (IL6), IL6 (gene 3569)
The test can be described thus: LTEA_HepaRG_IL6: Life Technologies and Expression Analysis (LTEA) Assay for Interleukin 6 (IL6) using HepaRG (AID 2283509). Summed up: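 Changes in IL6 mRNA, up or down relative to 0.5% DMSO controls, were derived from concentration-response curves in human HepaRG cells treated for 48 h at up to 100 uM, with ACTB, GAPDH and POLR2A as normalizers.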

Read-out in test [8]: Interleukin 6 Receptor (IL6R), IL6R (gene 3570)
The test is described as follows: LTEA_HepaRG_IL6R: Life Technologies and Expression Analysis (LTEA) Assay for Interleukin 6 Receptor (IL6R) using HepaRG (AID 2283510).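 As to AC50: differentiated human HepaRG liver cells in serum-free induction medium; TaqMan qRT-PCR signal normalized to ACTB GAPDH and POLR2A housekeeping genes.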 Summed up:
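IL6R transcript level by qRT-PCR after 48 h chemical exposure (8-point, half-log, max 100 uM, 0.5% DMSO vehicle) of HepaRG cells in serum-free induction medium. Normalized to three housekeeping genes; curves fitted in both directions relative to DMSO.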

Read-out in test [9]: Potassium channel subfamily K member 1 (KCNK1), KCNK1 (gene 3775)
The test is described as follows: LTEA_HepaRG_KCNK1: Life Technologies and Expression Analysis (LTEA) Assay for Potassium channel subfamily K member 1 (KCNK1) using HepaRG (AID 2283511). The method, boiled down:
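Human HepaRG cultures receive test chemicals for 48 h in 0.5% DMSO, top concentration 100 uM with half-log dilutions. Induction or suppression of KCNK1 mRNA relative to DMSO is derived by bidirectional fitting of qRT-PCR data.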

Read-out in test [10]: Keratin 19 (KRT19), KRT19 (gene 3880)
The test can be described thus: LTEA_HepaRG_KRT19: Life Technologies and Expression Analysis (LTEA) Assay for Keratin 19 (KRT19) using HepaRG (AID 2283512). The method, boiled down: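 Gene-expression endpoint in the human liver line HepaRG after 48 h exposure to up to 100 uM test chemical with 0.5% DMSO vehicle; KRT19 mRNA by qRT-PCR, analyzed bidirectionally versus DMSO.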

By AC50 is commonly meant the midpoint of the concentration-response curve, whichever way the signal moves.

The source made the active and inactive calls. The calls were made as follows: active = hit-call score of the fitted dose curve at least 0.9, where 1 is the maximum; inactive = score below 0.9.

Hypoxia-inducible factor 1-alpha (Homo sapiens), sequence (Q16665 whole entry, looked up): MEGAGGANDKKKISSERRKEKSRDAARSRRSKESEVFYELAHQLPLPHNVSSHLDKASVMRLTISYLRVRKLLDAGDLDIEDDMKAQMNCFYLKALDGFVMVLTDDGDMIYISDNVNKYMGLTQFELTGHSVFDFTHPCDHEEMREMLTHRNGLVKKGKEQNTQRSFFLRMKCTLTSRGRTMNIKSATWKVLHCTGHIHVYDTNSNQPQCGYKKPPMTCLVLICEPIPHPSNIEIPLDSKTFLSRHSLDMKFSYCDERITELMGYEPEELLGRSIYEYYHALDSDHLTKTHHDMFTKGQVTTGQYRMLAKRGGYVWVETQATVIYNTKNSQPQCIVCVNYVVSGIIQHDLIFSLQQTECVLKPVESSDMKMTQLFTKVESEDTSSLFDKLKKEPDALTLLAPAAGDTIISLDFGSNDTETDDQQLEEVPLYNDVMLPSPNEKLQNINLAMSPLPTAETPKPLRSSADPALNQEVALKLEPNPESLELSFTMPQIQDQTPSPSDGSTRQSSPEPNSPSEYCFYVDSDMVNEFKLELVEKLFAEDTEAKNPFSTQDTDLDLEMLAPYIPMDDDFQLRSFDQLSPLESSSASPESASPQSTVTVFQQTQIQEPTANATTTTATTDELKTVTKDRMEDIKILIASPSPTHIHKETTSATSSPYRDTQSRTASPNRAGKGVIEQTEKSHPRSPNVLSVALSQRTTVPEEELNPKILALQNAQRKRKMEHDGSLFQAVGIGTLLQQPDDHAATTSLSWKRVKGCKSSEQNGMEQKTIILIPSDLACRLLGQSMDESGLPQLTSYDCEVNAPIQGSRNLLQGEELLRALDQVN

With `CCOCCO`, the call in test [1], in test [2], in test [3], in test [4], in [5] and in test [6] was inactive. Further, the call in test [7], in test [8], in test [9] and in [10] was inactive.

Take `COCCOc1cc2cc(C(=O)NC3CCN(C(C)C)CC3)n(CC(=O)Nc3ccc(Cl)cn3)c2cn1`: the concentration at half-maximal activity (AC50) in test [1] was 72.9 µM (active); in test [2], 47.2 µM (active); in test [4] it was 13.8 µM (active); in test [6] it was 45 µM (active); in test [8], 10.6 µM (active); in test [10], 7.89 µM (active). For the same molecule, the molecule was called inactive in [3], in test [5], in test [7] and in [9].

Take `O=C(O)CC(O)C(=O)O` (centres undefined): the call in [1], in [2], in test [3], in [4], in [5] and in test [6] was inactive. The molecule was called inactive in [7], in test [8], in test [9] and in [10].

Consider `O=C1CCCCCN1`, for which the molecule was classed as inactive in test [1], in test [2], in test [3], in test [4], in [5] and in [6]. Also, the molecule was classed as inactive in test [7], in test [8], in test [9] and in test [10].

Take `Cn1c(=O)c2c(ncn2C)n(C)c1=O`: the outcome in test [1], in test [2], in test [3], in [4], in test [5] and in [6] was inactive. Further, the result in [7], in [8], in [9] and in test [10] was inactive.

Regarding `Nc1cccc(N)c1`, the molecule was called inactive in test [1], in test [2], in test [3], in test [4], in test [5] and in test [6]. Moreover, the result in test [7], in test [8], in test [9] and in [10] was inactive.

For the molecule `C[C@](N)(Cc1ccc(O)c(O)c1)C(=O)O`, the result in [1], in test [2], in test [3], in test [4], in test [5] and in test [6] was inactive. Moreover, the outcome in test [7], in test [8], in test [9] and in [10] was inactive.

For the molecule `COCCOCCOCCOC`, the molecule was classed as inactive in [1], in test [2], in test [3], in [4], in [5] and in test [6]. For the same molecule, the call in [7], in test [8], in [9] and in test [10] was inactive.

For `Nc1ccc(Nc2ccccc2)cc1`, the half-maximal activity concentration (AC50) in [1] was 50 µM (active); in [2], 60.9 µM (active); in [4], 50 µM (active); in [10], 50 µM (active). Further, the molecule was called inactive in [3], in test [5], in test [6], in test [7], in test [8] and in test [9].

Consider `O=C(OC[C@H]1O[C@@H](OC(=O)c2cc(O)c(O)c(OC(=O)c3cc(O)c(O)c(O)c3)c2)[C@H](OC(=O)c2cc(O)c(O)c(OC(=O)c3cc(O)c(O)c(O)c3)c2)[C@@H](OC(=O)c2cc(O)c(O)c(OC(=O)c3cc(O)c(O)c(O)c3)c2)[C@@H]1OC(=O)c1cc(O)c(O)c(OC(=O)c2cc(O)c(O)c(O)c2)c1)c1cc(O)c(O)c(OC(=O)c2cc(O)c(O)c(O)c2)c1`, for which the call in test [1], in [4], in test [9] and in [10] was inactive. Also, the AC50 in [2] was 9.74 µM (active); in test [3] it was 15.2 µM (active); in test [5] it was 6.76 µM (active); in test [6] it was 9.51 µM (active); in [7], 10.5 µM (active); in test [8], 15.2 µM (active).

On to `Clc1nc(Cl)c(Cl)c(Cl)c1Cl`, for which the result in test [1], in [3], in test [4], in [5], in test [6] and in test [7] was inactive. Also, the molecule was called inactive in test [8], in [9] and in test [10].

Take `O=C(O)c1cccc(N(Cc2cccnc2)c2ccc(OC(F)F)c(OC(F)F)c2)c1`: the molecule was classed as inactive in [1], in test [3], in test [4], in test [5], in test [6] and in test [7]. Moreover, the molecule was classed as inactive in test [8] and in test [9]. The concentration at half-maximal activity (AC50) in test [10] is 24.6 µM (active).

With `CNCc1ccc(NC(=O)c2c[nH]c3c2C(=O)CCC3)cc1`, the result in test [1], in [2], in test [3], in test [4], in test [5] and in [6] was inactive. Also, the result in test [7], in test [8], in [9] and in test [10] was inactive.

As for `COC(=O)c1c(Cl)c(Cl)c(C(=O)OC)c(Cl)c1Cl`, the call in test [1], in [2], in test [3], in test [4], in test [5] and in test [6] was inactive. Also, the result in test [7], in test [8], in [9] and in test [10] was inactive.

Take `CCOC(=O)c1ccc(C2CCC(NC[C@H](O)COc3ccc(O)c(NS(C)(=O)=O)c3)CC2)cc1` (some centres undefined): the molecule was classed as inactive in test [1], in [3], in [4], in test [5], in test [6] and in test [7]. The outcome in test [8] and in test [9] was inactive. In addition, the AC50 in test [10] is 2.04 µM (active).

Consider `O=P(OC(CCl)CCl)(OC(CCl)CCl)OC(CCl)CCl`, for which the outcome in test [1], in test [3], in test [8] and in [9] was inactive. Also, the AC50 in test [4] is 50 µM (active); in [5], 84.1 µM (active); in test [6], 62.7 µM (active); in test [7], 79.6 µM (active); in [10], 50 µM (active).

Regarding `CC(C)CC(C)(O)C#CC(C)(O)CC(C)C` (centres undefined), the molecule was called inactive in test [1], in test [3], in test [4], in test [5], in test [6] and in test [7]. Further, the molecule was classed as inactive in test [8], in [9] and in [10].

As for `CCc1cc(SCc2sc(-c3ccc(C(F)(F)F)cc3)nc2CN2CCN(c3ccc(OC)cc3)CC2)ccc1OCC(=O)O`, the AC50 is 91.1 µM (active) in test [1]; 77.1 µM (active) in test [2]; 7.66 µM (active) in test [3]; 73.8 µM (active) in test [4]; 92.9 µM (active) in test [5]; 88.6 µM (active) in [6]. Also, the half-maximal activity concentration (AC50) in [7] was 86 µM (active); in test [8], 26.2 µM (active); in test [9], 9.11 µM (active); in test [10], 94 µM (active).

With `COc1cccc(-c2ccc(/C=C\CN3CCCCCC3)cc2Cl)c1`, the AC50 is 83 µM (active) in test [1]; 66.7 µM (active) in test [4]; 75.7 µM (active) in test [5]; 74.5 µM (active) in [6]; 74.8 µM (active) in test [7]; 79.3 µM (active) in test [9]. For the same molecule, the half-maximal activity concentration (AC50) in test [10] was 45.2 µM (active). Besides, the call in test [3] and in test [8] was inactive.

Values taken from PubChem BioAssay (EPA / NIEHS).
